# In the antibiotic and cytotoxicity screens of Wong et al. (2023):
# In all, about 39,000 compounds went through this assay and about 3,300 (8.5%) were called active. The sample holds actives, similar compounds and a random draw of the others, so the mix is not that of the screen.
# Tested on: HepG2
# Test: cytotoxicity call (relative viability < 0.9)
# Settings: 10 µM
row,Structure (SMILES),cytotoxicity call
1,Cc1ccc(S(=O)(=O)N(C)C[C@@H]2OCCCC[C@H](C)Oc3ccc(NC(=O)NC4CCCCC4)cc3C(=O)N([C@@H](C)CO)C[C@@H]2C)cc1,inactive
2,C[C@H](CO)N1C[C@H](C)[C@@H](CN(C)C(=O)Nc2cccc3ccccc23)OCc2cn(nn2)CCCC1=O,inactive
3,COc1ccc(NC(=O)N(C)C[C@@H]2OCCCC[C@H](C)Oc3ccc(NS(=O)(=O)c4cccs4)cc3C(=O)N([C@@H](C)CO)C[C@@H]2C)cc1,inactive
4,Cc1ccc(S(=O)(=O)N(C)C[C@H]2OCCCC[C@@H](C)Oc3ccc(NC(=O)NC4CCCCC4)cc3C(=O)N([C@@H](C)CO)C[C@@H]2C)cc1,active
5,Cc1ccc(S(=O)(=O)N(C)C[C@@H]2Oc3cc(Br)ccc3S(=O)(=O)N([C@H](C)CO)C[C@@H]2C)cc1,inactive
6,Cc1noc(C)c1S(=O)(=O)Nc1cccc2c1O[C@H](CN(C)Cc1ccncc1)[C@H](C)CN([C@@H](C)CO)C2=O,inactive
7,C[C@H](CO)N1C[C@H](C)[C@@H](CN(C)C(=O)NC2CCCCC2)OCCCC[C@H](C)Oc2ccc(NC(=O)CCC(F)(F)F)cc2C1=O,inactive
8,C[C@@H]1CN([C@@H](C)CO)C(=O)Cc2cc(NS(=O)(=O)c3ccc(F)cc3)ccc2O[C@H]1CN(C)Cc1ccc(Cl)c(Cl)c1,inactive
9,C[C@@H]1CN([C@@H](C)CO)C(=O)c2c(c3ccccc3n2C)-c2ccccc2CO[C@@H]1CN(C)C(=O)N[C@H](C)c1ccccc1,inactive
10,Cc1ccc(S(=O)(=O)Nc2ccc3c(c2)C(=O)N([C@H](C)CO)C[C@H](C)[C@@H](CN(C)CC2CCCCC2)OCCCC[C@@H](C)O3)cc1,inactive
11,Cc1noc(C)c1NC(=O)N(C)C[C@H]1Oc2ccc(NC(=O)Cn3cnnn3)cc2C(=O)N([C@H](C)CO)C[C@@H]1C,inactive
12,C[C@@H]1CN([C@@H](C)CO)C(=O)c2cc(NC(=O)Nc3ccccc3)ccc2O[C@@H](C)C/C=C\CO[C@H]1CN(C)S(=O)(=O)c1ccc(F)cc1,inactive
13,C[C@H]1CCCCO[C@H](CN(C)Cc2ccc(Cl)c(Cl)c2)[C@@H](C)CN([C@@H](C)CO)C(=O)c2cc(NC(=O)Cc3ccccc3)ccc2O1,active
14,COc1ccc(C2=N[C@@H](c3ccc(Cl)cc3)[C@@H](c3ccc(Cl)cc3)N2C(=O)N2CCNC(=O)C2)c(OC(C)C)c1,active
15,CCCCCCCCCCCCCCCCCCCC(=O)N[C@H]1CC[C@@]2(C)[C@@H](C1)C[C@@H](O)[C@@H]1[C@@H]2C[C@H](O)[C@]2(C)[C@@H]([C@H](C)CCC(=O)O)CC[C@@H]12,inactive
16,COc1ccccc1C#Cc1ccc2c(c1)O[C@@H](CN(C)Cc1cccnc1)[C@H](C)CN([C@H](C)CO)S2(=O)=O,active
17,C[C@H](CO)N1C[C@H](C)[C@H](CN(C)Cc2ccc3c(c2)OCO3)OCCCC[C@H](C)Oc2ccc(NC(=O)c3ccccc3)cc2C1=O,inactive
18,C[C@@H]1CCCCO[C@H](CN(C)S(=O)(=O)c2ccc(Cl)cc2)[C@H](C)CN([C@H](C)CO)C(=O)c2cc(NC(=O)Cc3ccccc3)ccc2O1,active
19,COc1ccc2c3c([nH]c2c1)[C@H](CO)N(C[C@]13CCN(CC1)C(=O)c1ccccc1F)C(=O)Nc1ccc(cc1)F,inactive
20,C[C@H]1CN([C@@H](C)CO)C(=O)c2cccc(NC(=O)c3ccc(-c4nccs4)cc3)c2O[C@@H]1CN(C)CC1CCCCC1,inactive
21,C[C@H]1CN([C@@H](C)CO)C(=O)c2cc(Br)cnc2O[C@@H]1CN(C)C(=O)Nc1ccc(F)cc1,inactive
22,COc1ccc(cc1)CN1C[C@]2(CN(C2)C(=O)Cc2ccncc2)c2c([nH]c3cc(ccc23)OC)[C@@H]1CO,inactive

row,Structure (SMILES),cytotoxicity call
1,COc1ccc(CN(C)C[C@H]2OCCCC[C@@H](C)Oc3ccc(NC(=O)Nc4ccc(C(F)(F)F)cc4)cc3C(=O)N([C@@H](C)CO)C[C@H]2C)cc1,active
2,COC(=O)[C@@]12OC[C@]34[C@H]([C@@H](O)[C@@H]1O)[C@@]1(C)CC(=O)C(=O)[C@H](C)[C@@H]1C[C@H]3OC(=O)[C@H](OC(=O)/C=C(\C)C(C)C)[C@@H]24,active
3,C[C@@H]1CCCCO[C@@H](CN(C)Cc2ccc(C(F)(F)F)cc2)[C@H](C)CN([C@@H](C)CO)C(=O)c2cc(NC(=O)Nc3ccc4c(c3)OCO4)ccc2O1,active
4,CCC1C(=O)OCC1Cc1cncn1C.O=[N+]([O-])O (stereo not given),inactive
5,COc1ccccc1S(=O)(=O)N(C)C[C@@H]1Oc2cc(C#CCC(C)C)ccc2S(=O)(=O)N([C@@H](C)CO)C[C@H]1C,inactive
6,C[C@H]1CN([C@@H](C)CO)C(=O)c2cc(NS(C)(=O)=O)ccc2O[C@H]1CN(C)C(=O)Nc1ccc(F)cc1,inactive
7,COc1ccccc1C(=O)Nc1ccc2c(c1)C(=O)N(C)[C@H]1CC[C@@H](CC(=O)NCc3ccc(Cl)c(Cl)c3)O[C@@H]1CO2,active
8,C[C@H](CO)N1C[C@H](C)[C@@H](CN(C)Cc2ccc(Cl)c(Cl)c2)Oc2c(NS(=O)(=O)c3ccc(Cl)cc3)cccc2C1=O,inactive
9,C[C@@H]1CN([C@H](C)CO)C(=O)Cc2cc(NS(=O)(=O)c3cccs3)ccc2O[C@H]1CN(C)C(=O)Nc1cccc2ccccc12,inactive
10,O=C(CCCCCNC(=O)OCc1ccc(CO[C@@H]2C[C@H](c3csc4ccccc34)C=C(C(=O)N3CCN(Cc4ccccc4)CC3)O2)cc1)NO,inactive
11,C[C@@H]1CN([C@H](C)CO)C(=O)c2cc(NC(=O)Nc3ccc(F)cc3)ccc2O[C@@H](C)CCCCO[C@@H]1CN(C)Cc1ccccc1,inactive
12,C[C@H]1CN([C@@H](C)CO)C(=O)c2cccc(NC(=O)Nc3ccc(C(F)(F)F)cc3)c2O[C@H]1CN(C)Cc1ccc(-c2ccccc2)cc1,inactive
13,CN(C)CC(=O)N[C@@H]1CC[C@H](CCNC(=O)C2CCC2)O[C@H]1CO,inactive
14,C[C@@H]1CN([C@@H](C)CO)C(=O)c2cc(NC(=O)CCCCCC(=O)Nc3ccccc3N)ccc2O[C@H]1CN(C)C(=O)Nc1cccc2ccccc12,inactive
15,C[C@@H]1CN([C@H](C)CO)C(=O)c2cc(NC(=O)Nc3ccc(F)cc3)ccc2O[C@H]1CN(C)CC1CCCCC1,inactive
16,COc1ccc(CN(C)C[C@H]2Oc3ccc(NC(=O)Cn4cnnn4)cc3CC(=O)N([C@H](C)CO)C[C@@H]2C)cc1,inactive
17,COC(=O)COc1nsnc1N1CCOCC1,inactive
18,C[C@H](CO)N1C[C@H](C)[C@@H](CN(C)Cc2ccc(C(F)(F)F)cc2)OCCCC[C@H](C)Oc2ccc(NC(=O)Nc3ccc4c(c3)OCO4)cc2C1=O,inactive
19,Cc1n[nH]c(=O)[nH]c1=O,inactive
20,C[C@H]1CN([C@@H](C)CO)C(=O)c2cc(NC(=O)Cn3cnnn3)ccc2O[C@H]1CN(C)Cc1ccccc1,inactive
21,C[C@@H]1CN([C@H](C)CO)C(=O)c2cc(NC(=O)CCC(F)(F)F)ccc2O[C@@H](C)CCCCO[C@H]1CN(C)Cc1ccc(C(=O)O)cc1,inactive
22,C[C@@H]1CN([C@H](C)CO)C(=O)c2cc(NC(=O)CCCN(C)C)ccc2O[C@@H]1CN(C)S(=O)(=O)c1cn(C)cn1,inactive

row,Structure (SMILES),cytotoxicity call
1,COc1ccc(NC(=O)Nc2ccc3c(c2)C(=O)N([C@H](C)CO)C[C@H](C)[C@@H](CN(C)C(=O)Nc2cccc4ccccc24)O3)cc1,inactive
2,CS(=O)(=O)N1CCS(=O)(=O)[C@H]2CCN(CC3CC3)CC[C@@H]21,inactive
3,C[C@@H]1CN([C@@H](C)CO)C(=O)c2cc(NC(=O)Nc3ccc4c(c3)OCO4)ccc2O[C@@H](C)CCCCO[C@H]1CN(C)Cc1ccc(C(F)(F)F)cc1,inactive
4,O=C(C[C@H]1C[C@@H]2c3cc(NC(=O)c4ccc5c(c4)OCO5)ccc3O[C@@H]2[C@@H](CO)O1)NCC(F)(F)F,inactive
5,CCCC[C@@H](O)c1ccccc1,inactive
6,NCCCCCc1nnc(SCC(N)=O)o1,inactive
7,COc1ccc(NC(=O)Nc2ccc3c(c2)C(=O)N([C@@H](C)CO)C[C@H](C)[C@@H](CN(C)Cc2ccc(C(F)(F)F)cc2)O3)cc1,active
8,C=CCC[C@@H](Cc1ccc(F)cc1)C(=O)O[C@H](CNC(=O)[C@H](CC=C)CC(=O)N(CCO)Cc1ccccc1)c1ccccc1,inactive
9,C[C@@H]1CN([C@@H](C)CO)C(=O)c2cccc(NC(=O)C3CCCCC3)c2O[C@H]1CN(C)Cc1ccc(-c2ccccc2)cc1,inactive
10,COc1ccc(S(=O)(=O)N(C)C[C@H]2OCCCC[C@@H](C)Oc3ccc(NS(=O)(=O)c4cn(C)cn4)cc3C(=O)N([C@H](C)CO)C[C@H]2C)cc1,active
11,C[C@H](CO)N1C[C@H](C)[C@H](CN(C)C(=O)NC2CCCCC2)Oc2ccc(NC(=O)Nc3cccc4ccccc34)cc2CC1=O,inactive
12,CO[C@H]1CCN(C(=O)CN(C)C)[C@@H]2CCO[C@@H]12,inactive
13,O=[N+]([O-])c1cncn1CCN1CCOCC1,inactive
14,CC1CCC2(OC1)OC1CC3C4CCC5CC(O)CCC5(C)C4CCC3(C)C1C2C (stereo not given),inactive
15,COc1cccc(S(=O)(=O)Nc2ccc3c(c2)[C@@H]2C[C@@H](CC(=O)NCc4cccc(F)c4)O[C@H](CO)[C@@H]2O3)c1,inactive
16,C[C@H]1CCCCO[C@H](CN(C)C(=O)Nc2ccc3c(c2)OCO3)[C@@H](C)CN([C@@H](C)CO)C(=O)c2cc(NS(=O)(=O)c3ccc(F)cc3)ccc2O1,inactive
17,NC(=O)CC1=NC(=O)CS1,inactive
18,O=C(O)CN1CCOC1=O,inactive
19,NCc1ccc2c(c1)CCO2,inactive
20,CO[C@@H]1CN(C)C(=O)c2cc(NC(=O)c3cc(C)on3)ccc2OC[C@@H](C)N(S(=O)(=O)c2ccccc2)C[C@H]1C,inactive
21,C[N+]1(C)C[C@H](O)[C@H](C(=O)O)C1,active
